Laboratory results as given in PubChem BioAssay (Tox21).
Several values for one entry are separate records, joined by “and”; a condition that tells them apart may be missing. Identical values can stand only once. Some structures have more than one record in an assay (separate samples or runs), and their calls can disagree. Activity calls are given as the source filed them. Entries that show only a call come without a potency. Unless noted, calls come from the whole dose curve; as a rule, active = well fitted curve in the direction sought with a large enough effect in the repeat runs; inconclusive = weak or mixed curves; inactive = no such curve, though single readings can be large; an effect the other way counts as inactive or inconclusive.

Legend:
[1] = qHTS assay to identify small molecule antagonists of the thyroid receptor (TR) signaling pathway - cell viability counter screen (AID 743064); note: nearly all actives have a fitted effect of over 50% in size; note: potency is the fitted concentration of half-maximal effect
Procedure, shortened: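 GH3.TRE-Luc rat pituitary cells carrying a TRE-luciferase reporter were treated with compound plus 1 nM T3 (final) for 23.5 h at 37 °C. Viability was then read in the same wells by CellTiter-Fluor fluorescence after a further 30 min.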

[2] = qHTS assay to identify small molecule antagonists of the thyroid receptor (TR) signaling pathway (AID 743065); note: nearly all actives have a fitted effect of over 55% in size; note: potency is the fitted concentration of half-maximal effect
Procedure, shortened: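 Antagonism measured as loss of luciferase signal in GH3 cells stably carrying a TRE-luciferase reporter, co-treated with compound and T3 (1 nM final) for 23.5 h at 37 C. Viability was read in the same well by CellTiter-Fluor.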

[3] = tested on: thyroid hormone receptor (rat, GH3 cells); assay: qHTS assay to identify small molecule agonists of the thyroid receptor (TR) signaling pathway (AID 743066; calls by dose curve)
[4] = molecular target: Estrogen receptor (Homo sapiens) (UniProt P03372); assay: qHTS assay to identify small molecule antagonists of the estrogen receptor alpha (ER-alpha) signaling pathway (AID 743069; active = well fitted curve in the direction sought with a large enough effect in the signal ratio in the repeat runs, not every such curve was filed as active; inconclusive = weak or mixed curves, or effect the other way; inactive = no such curve, though single readings can be large or run the other way; the % refers to the signal ratio)
Procedure, shortened: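 Antagonist mode: compounds in DMSO were co-added with 17beta-estradiol to ER-alpha-bla HEK293 cells (2% charcoal-stripped serum) and left 18 h at 37C. Reporter inhibition was measured as FRET fluorescence after 2 h LiveBLAzer substrate at room temperature.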

[5] = molecular target: Estrogen receptor (Homo sapiens) (UniProt P03372); assay: qHTS assay to identify small molecule agonists of the estrogen receptor alpha (ER-alpha) signaling pathway using the BG1 cell line (AID 743079); note: nearly all actives have a fitted effect of over 20% in size; note: potency is the fitted concentration of half-maximal effect
[6] = qHTS assay to identify small molecule antagonists of the estrogen receptor alpha (ER-alpha) signaling pathway using the BG1 cell line - cell viability counter screen (AID 743081);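 note: compound given together with 17beta-estradiol as the ER stimulus; nearly all actives have a fitted effect of over 45% in size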; note: potency is the fitted concentration of half-maximal effect
Aromatase (Homo sapiens) = Aromatase (Homo sapiens) (UniProt P11511); assay: qHTS assay to identify aromatase inhibitors (AID 743083); note: nearly all actives have a fitted effect of over 55% in size; note: potency is the fitted concentration of half-maximal effect
[7] = qHTS assay to identify small molecule antagonists of the estrogen receptor alpha (ER-alpha) signaling pathway - cell viability counter screen (AID 743074; calls by dose curve;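 note: HEK293 cells carrying ER-alpha-UAS-bla reporter stimulated with 17beta-estradiol; nearly all actives have a fitted effect of over 45% in size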; note: potency is the fitted concentration of half-maximal effect)
[8] = molecular target: Estrogen receptor (Homo sapiens) (UniProt P03372); assay: qHTS assay to identify small molecule agonists of the estrogen receptor alpha (ER-alpha) signaling pathway (AID 743075; calls by dose curve;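 note: HEK293 GripTite cells with ER-alpha and UAS-driven beta-lactamase reporter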; note: potency is the fitted concentration of half-maximal effect)
[9] = qHTS assay to identify small molecule antagonists of the estrogen receptor alpha (ER-alpha) signaling pathway using the BG1 cell line (AID 743080; calls by dose curve;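 note: BG1 cells stimulated with 17beta-estradiol alongside compound; nearly all actives have a fitted effect of over 25% in size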; note: potency is the fitted concentration of half-maximal effect)
Procedure, shortened: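 Luciferase inhibition measured with ONE-Glo after 30 min at RT in BG1Luc4E2 cells given test compounds and 17beta-estradiol for 21.5 h at 37 C; CellTiter-Fluor viability read in the same wells beforehand.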

Aromatase (Homo sapiens), sequence (P11511 whole entry, looked up): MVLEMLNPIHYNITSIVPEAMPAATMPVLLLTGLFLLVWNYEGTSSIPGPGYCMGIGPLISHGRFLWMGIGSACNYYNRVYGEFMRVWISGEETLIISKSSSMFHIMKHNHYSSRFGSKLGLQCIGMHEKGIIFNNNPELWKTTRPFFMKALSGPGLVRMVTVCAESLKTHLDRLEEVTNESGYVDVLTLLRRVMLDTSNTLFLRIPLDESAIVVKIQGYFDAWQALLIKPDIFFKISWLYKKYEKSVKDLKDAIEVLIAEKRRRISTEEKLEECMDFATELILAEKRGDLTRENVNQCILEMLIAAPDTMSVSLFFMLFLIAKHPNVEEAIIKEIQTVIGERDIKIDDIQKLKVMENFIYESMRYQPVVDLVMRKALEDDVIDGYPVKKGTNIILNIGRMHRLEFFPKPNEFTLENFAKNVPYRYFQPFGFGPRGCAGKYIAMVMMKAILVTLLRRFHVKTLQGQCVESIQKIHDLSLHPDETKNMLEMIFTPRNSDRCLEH
Estrogen receptor (Homo sapiens), sequence (P03372 whole entry, looked up): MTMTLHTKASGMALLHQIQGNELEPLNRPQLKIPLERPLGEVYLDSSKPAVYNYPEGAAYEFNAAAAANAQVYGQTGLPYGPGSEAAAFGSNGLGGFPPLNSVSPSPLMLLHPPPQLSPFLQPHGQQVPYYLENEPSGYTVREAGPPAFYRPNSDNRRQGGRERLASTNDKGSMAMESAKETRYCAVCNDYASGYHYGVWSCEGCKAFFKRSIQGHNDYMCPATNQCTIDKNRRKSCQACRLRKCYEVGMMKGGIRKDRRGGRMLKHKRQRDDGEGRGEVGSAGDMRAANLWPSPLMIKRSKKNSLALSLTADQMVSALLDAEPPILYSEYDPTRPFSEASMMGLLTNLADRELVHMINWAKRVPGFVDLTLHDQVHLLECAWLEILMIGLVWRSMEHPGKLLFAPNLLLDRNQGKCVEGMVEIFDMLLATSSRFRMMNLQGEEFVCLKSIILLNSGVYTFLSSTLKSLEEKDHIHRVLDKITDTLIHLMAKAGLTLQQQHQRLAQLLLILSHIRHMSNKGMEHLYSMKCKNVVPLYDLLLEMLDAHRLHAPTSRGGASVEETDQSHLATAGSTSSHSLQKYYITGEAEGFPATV

Structure (SMILES) | Potency [1] | Potency [2] | Potency [3] | Potency [4] | Potency [5] | Potency [6] | Potency (Aromatase (Homo sapiens)) | Potency [7] | Potency [8] | Potency [9]
O=C(Nc1ccccc1SSc1ccccc1NC(=O)c1ccccc1)c1ccccc1 | 68.6 µM (active) | 21.8 µM (active) and 48.6 µM (active) | inactive | inactive | 27.4 µM (active) and 54.5 µM (active) | inactive | 13.8 µM (active) and 27.3 µM (active) | – | – | –
CC(=O)CC(C)=O | inactive | inactive | inactive | inactive | inactive | inactive | inactive | inactive | inactive | inactive
O=C(O)c1cccc(C(=O)O)c1 | inactive | inactive | inactive | inactive | inactive | inactive | inactive | inactive | inactive | inactive
CC(C(O)c1ccc(O)cc1)N1CCC(Cc2ccccc2)CC1 (stereo not drawn) | 21.1 µM (active) | 23.7 µM (active) | inactive | inactive | inactive | – | inactive | inactive | inactive | –
Cc1occc(=O)c1OC(=O)C(C)C | inactive | inactive | inactive | – | – | inactive | inactive | inactive | – | –
NC(Cc1ccc(Cl)cc1)C(=O)O (stereo not drawn) | inactive | inactive | inactive | – | – | inactive | inactive | inactive | – | –
CCN(CC)CCOc1ccc(/C(=C(\Cl)c2ccccc2)c2ccccc2)cc1 | 7.5 µM (active) and 7.86 µM (active) | 6.68 µM (active) and 7.86 µM (active) | inactive | – | – | inactive | 3.35 µM (active) and 1.4 µM (active) | 39.7 µM (active) | – | –
CCCCOCCOC(=O)c1ccccc1C(=O)OCCOCCCC | inactive | – | inactive | inactive | inactive | inactive | inactive | inactive | inactive | inactive
COc1ccc(CCN(C)CCCC(C#N)(c2ccc(OC)c(OC)c2)C(C)C)cc1OC (stereo not drawn) | 23.7 µM (active) and 21.6 µM (active) | 26.6 µM (active) and 30.6 µM (active) | inactive | – | – | inactive and 30.6 µM (active) | – | inactive | – | –
O=C(Cl)c1cccc(C(=O)Cl)c1 | inactive | inactive | inactive | – | – | inactive | inactive | inactive | – | –
CC1=C(C=O)C(C)(C)CC=C1 | inactive | inactive | inactive | – | – | inactive | inactive | inactive | – | –
Cc1ccc(S(=O)(=O)Oc2ccc(N=Nc3ccc(-c4ccc(N=Nc5c(O)ccc6cc(S(=O)(=O)O)cc(S(=O)(=O)O)c56)c(C)c4)cc3C)cc2)cc1 | 27.4 µM (active) and 17.8 µM (active) | 10.9 µM (active) | inactive | – | – | 30.8 µM (active) and 15.9 µM (active) | – | – | – | –
CCOC(=O)C(C)C(C)=O (stereo not drawn) | inactive | inactive | inactive | – | – | inactive | inactive | inactive | – | –
CCCCCC(=O)O[C@]1(C(C)=O)CC[C@H]2[C@@H]3CCC4=CC(=O)CC[C@]4(C)[C@H]3CC[C@@]21C | 18.8 µM (active) | 10.6 µM (active) and 19.2 µM (active) | inactive | – | – | inactive | inactive and 54.1 µM (active) | – | inactive | –
C=CC(=O)OCCCCCCOC(=O)C=C | 55.1 µM (active) and 54.5 µM (active) | 27.6 µM (active) and 43.3 µM (active) | inactive | – | inactive | inactive | – | inactive | – | –
CC(N)=O | inactive | inactive | inactive | – | – | inactive | inactive | inactive | – | –
CNC1(C)C2CCC(C2)C1(C)C (stereo not drawn) | inactive | inactive | inactive | – | – | inactive | inactive | inactive | – | –
NNCCc1ccccc1 | inactive and 27.4 µM (active) | 30.7 µM (active) | inactive | – | – | inactive | inactive | inactive | – | –
c1ccc2n[nH]nc2c1 | inactive | inactive | inactive | – | – | inactive | inactive | inactive | – | –
Oc1c(Cl)cc(Cl)c(Cl)c1Cc1c(O)c(Cl)cc(Cl)c1Cl | 26.6 µM (active) and 9.66 µM (active) and 24.3 µM (active) | 10.6 µM (active) and 2.43 µM (active) and 1.93 µM (active) | inactive | – | – | inactive | 10.6 µM (active) and 5.43 µM (active) and 6.11 µM (active) | 24.5 µM (active) and 4.9 µM (active) | – | –
CNCCC(Oc1ccc(C(F)(F)F)cc1)c1ccccc1 (stereo not drawn) | 11.9 µM (active) and 9.56 µM (active) | 11.9 µM (active) and 15.2 µM (active) | – | – | – | inactive | 47.9 µM (active) | inactive and 48.4 µM (active) | – | –
O=C(O)c1cn(-c2ccc(F)cc2)c2cc(N3CCNCC3)c(F)cc2c1=O | inactive | inactive | inactive | – | – | inactive | inactive | inactive | – | –

Structure (SMILES) | Potency [1] | Potency [2] | Potency [3] | Potency [4] | Potency [5] | Potency [6] | Potency (Aromatase (Homo sapiens)) | Potency [7] | Potency [8] | Potency [9]
OCCOCCN1CCN(C(c2ccccc2)c2ccc(Cl)cc2)CC1 (stereo not drawn) | 26.9 µM (active) | 23.7 µM (active) and 47.9 µM (active) | inactive | – | – | inactive | inactive | inactive | – | –
CCC(=O)/C=C/C1C(C)=CCCC1(C)C (stereo not drawn) | inactive | inactive | inactive | – | – | inactive | inactive | inactive | – | –
COc1cc(C(=S)N2CCOCC2)ccc1O | inactive | inactive | inactive | – | inactive | inactive | inactive | inactive | inactive | inactive
O=Nc1ccc(Nc2ccccc2)cc1 | 5.48 µM (active) and 6.86 µM (active) | 4.35 µM (active) and 5.45 µM (active) | inactive | – | 68.6 µM (active) | inactive | – | – | 12.4 µM [inconclusive] (active) and 55 µM [activator] (active) | –
CC[C@]1(O)C[C@@H]2CN(CCc3c([nH]c4ccccc34)[C@@](C(=O)OC)(c3cc4c(cc3OC)N(C)[C@H]3[C@@](O)(C(=O)OC)[C@H](OC(C)=O)[C@]5(CC)C=CCN6CC[C@]43[C@@H]65)C2)C1 | 188 nM (active) and 266 nM (active) | 75 nM (active) and 42.2 nM (active) | – | – | – | 15 µM (active) | 21.1 µM (active) | – | – | 3.35 µM (active)
O=C(Oc1ccccc1)c1ccccc1O | inactive | – | inactive | inactive | inactive | inactive | inactive | inactive | inactive | inactive
Cc1ccnc2c1NC(=O)c1cccnc1N2C1CC1 | inactive | inactive | inactive | – | – | inactive | inactive | inactive | – | –
CC(C)C(=O)c1c(C(C)C)nn2ccccc12 | inactive | inactive | inactive | – | – | inactive | inactive | – | – | –
CC(=O)OCCOCCOCCOC(C)=O | inactive | – | inactive | inactive | inactive | inactive | inactive | inactive | inactive | inactive
Cc1cccc2n[nH]nc12 | inactive | inactive | inactive | – | – | inactive | – | inactive | – | –
COc1ccc(CCN2CCC(Nc3nc4ccccc4n3Cc3ccc(F)cc3)CC2)cc1 | 5.31 µM (active) and 1.25 µM (active) | 5.96 µM (active) and 1.57 µM (active) | inactive | – | – | 55.7 µM (active) | 6.25 µM (active) | 12.6 µM (active) | – | –
Cc1cc(OCCOCC[N+](C)(C)Cc2ccccc2)ccc1C(C)(C)CC(C)(C)C | 10.6 µM (active) and 12.1 µM (active) | 13.3 µM (active) and 10.8 µM (active) | inactive | – | – | inactive | 21.1 µM (active) and 30.5 µM (active) | 15.1 µM (active) and 6.13 µM (active) | inactive | 26.6 µM (active)
CCCCN(CCO)CCCC | inactive | – | inactive | inactive | inactive | inactive | inactive | inactive | inactive | inactive
Cc1cc(Cc2cc(C)cc(C(C)(C)C)c2O)c(O)c(C(C)(C)C)c1 | 15.4 µM (active) and 12.2 µM (active) | 6.89 µM (active) and 8.63 µM (active) | inactive | – | – | 68.9 µM (active) | 30.8 µM (active) and 48.6 µM (active) | 22 µM (active) and 24.5 µM (active) | – | –
CCCCCCCCCCCCc1ccccc1O | 13.7 µM (active) | 13.7 µM (active) | inactive | – | 956 nM (active) and 1.93 µM (active) | 67.7 µM (active) | 30.2 µM (active) and 27.3 µM (active) | 48.3 µM (active) and 49 µM (active) | 13.6 µM [inconclusive] (active) and 3.89 µM [inconclusive] (active) | –
CC(=O)OCC1=C(C(=O)O)N2C(=O)[C@@H](NC(=O)Cc3cccs3)[C@H]2SC1 | inactive | inactive | inactive | – | – | inactive | inactive | inactive | – | –
CC(C)(C)c1ccc(O)c(C(C)(C)C)c1 | 27.2 µM (active) and 30.6 µM (active) | 30.5 µM (active) and 24.3 µM (active) | – | inactive | – | inactive | 54.3 µM (active) and 54.5 µM (active) | 34.5 µM (active) and inactive | – | 48.6 µM (active)
COc1ccc(COC(C)=O)cc1 | inactive | inactive | inactive | – | – | inactive | inactive | inactive | – | –
Nc1nc(=S)c2[nH]cnc2[nH]1 | inactive | inactive | inactive | – | 21.1 µM (active) and inactive | inactive | inactive | – | 19 µM [activator] (active) and inactive | inactive and 750 nM (active)
COC(=O)/C=C/c1ccccc1 | inactive | – | inactive | inactive | – | inactive | inactive | inactive | inactive | inactive
Cc1cc(C(C)(C)C)c(O)c(C(C)(C)C)c1 | inactive | – | inactive | – | – | inactive | inactive | inactive | – | –
[Cl][In]([Cl])[Cl] | inactive | – | inactive | inactive | – | inactive | inactive | inactive | inactive | inactive
